Experimental data: the supplement of paper PMC10849652
About 8,800 targets were measured; listed, in parts, are those with a hit and a random draw of the rest. About 0.5% of all pairs of compound and target were hits.

Legend:
Assay in all cases: log2 fold change, soluble protein after heating vs DMSO (PISA); higher = thermal stabilisation; K562 lysate, 10 uM; active = over 0.2 and 3.5 SD of the protein, either way, in both replicates (recomputed)
erlotinib = compound: C#Cc1cccc(Nc2ncnc3cc(OCCOC)c(OCCOC)cc23)c1 [erlotinib]
Summary of the method: (§1)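 Thermal stability, expressed as log-two fold change relative to solvent controls, is given from duplicates. Crude K562 extract in PBS pH 7.4 with 1 mM MgCl2, at 1 mg/mL protein, was treated with 10 μM compound for 30 min and heated in aliquots for 3 min across 48°C-58°C. After pooling, adjustment to 0.5% NP-40 at 4°C and centrifugation at 21,000xg for 90 min, supernatant protein was measured by TMTpro 16plex LC-MS/MS with channel sums equalised.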

[1] = compound: C/C(=N\NC(=O)C1=CC(=CC=C1)S(=O)(=O)N2CCOCC2)/C3=C(C=CC(=C3)Cl)O
Summary of the method: as §1

[2] = compound: C1=CC(=CC=C1C2=NC3=C(N2)C=C(C=C3)C(=O)N)OC4=CC=C(C=C4)Cl
Summary of the method: as §1

[3] = compound: C1=CC2=C(C=CC(=C2)/C=C\3/C(=O)NC(=NCC4=CC=CS4)S3)N=C1
Summary of the method: as §1

[4] = compound: C1=CC2=NC=CN=C2C=C1/C=C/3\C(=O)NC(=O)S3
Summary of the method: as §1

[5] = compound: C1=CC=C(C=C1)C2=NC(=C(N2)C3=CC=NC=C3)C4=CC(=C(C=C4)Cl)O
Summary of the method: as §1

[6] = compound: C1=CC=C2C(=C1)C3=NNC4=CC=CC(=C43)C2=O
Summary of the method: as §1

[7] = compound: C1CCN(C1)C(=O)NC2=CC=CC(=C2)NC3=NC=C(C(=N3)NCCC4=CN=CN4)Br
Summary of the method: as §1

[8] = compound: C1CN(CCC1(CC2=CC=C(C=C2)Cl)N)C3=NC=NC4=C3C=CN4
Summary of the method: as §1

IRAK-1-4 Inhibitor I = compound: C1COCCN1CCN2C3=CC=CC=C3N=C2NC(=O)C4=CC(=CC=C4)[N+](=O)[O-] [IRAK-1-4 Inhibitor I]
Summary of the method: as §1

ibrutinib = compound: C=CC(=O)N1CCC[C@@H](n2nc(-c3ccc(Oc4ccccc4)cc3)c3c(N)ncnc32)C1 [ibrutinib]
Summary of the method: as §1

[9] = compound: CC(=O)c1cnc2ccc(-c3cc(Cl)c(O)c(Cl)c3)nc2c1N[C@H]1CC[C@H](CN(C)C)CC1
Summary of the method: as §1

ralimetinib = compound: CC(C)(C)Cn1c(N)nc2ccc(-c3[nH]c(C(C)(C)C)nc3-c3ccc(F)cc3)nc21 [ralimetinib]
Summary of the method: as §1

[10] = compound: CC(C)(O)CC(=O)NCCn1ccc2ncnc(Nc3ccc(Oc4cccc(C(F)(F)F)c4)c(Cl)c3)c21
Summary of the method: as §1

[11] = compound: CC(C)C1=C2N=C(C=C(N2N=C1)NCC3=CC=CC=C3)NCCCCCCN
Summary of the method: as §1

[12] = compound: CC1=C(C(CC(=O)N1)C2=CC=C(C=C2)C(F)(F)F)C(=O)NC3=C(C=C4C(=C3)C=NN4)F
Summary of the method: as §1

[13] = compound: CC1=C(C2=C(C=C1)C(=O)C3=CC=CC=C3N2CCCN)C
Summary of the method: as §1

[14] = compound: CC1=C(C=C(C=C1)NC(=O)C2=CC(=CC=C2)C(C)(C)C#N)NC3=CC4=C(C=C3)N=CN(C4=O)C
Summary of the method: as §1

[15] = compound: CC1=C(C=C(C=C1)NC(=O)C2=CC(=CC=C2)N(C)C)NC(=O)C3=CC=C(C=C3)O
Summary of the method: as §1

[16] = compound: CC1=CC=C(C=C1)SC2=C3C=C(SC3=CN=C2)C(=O)N
Summary of the method: as §1

Sequence of UniProt Q9P0S9 (Q9P0S9 whole entry, looked up): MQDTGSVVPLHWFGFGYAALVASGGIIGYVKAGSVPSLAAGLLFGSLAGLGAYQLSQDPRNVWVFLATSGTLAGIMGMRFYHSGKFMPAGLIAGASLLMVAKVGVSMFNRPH
Sequence of UniProt Q8TBZ6 (Q8TBZ6 whole entry, looked up): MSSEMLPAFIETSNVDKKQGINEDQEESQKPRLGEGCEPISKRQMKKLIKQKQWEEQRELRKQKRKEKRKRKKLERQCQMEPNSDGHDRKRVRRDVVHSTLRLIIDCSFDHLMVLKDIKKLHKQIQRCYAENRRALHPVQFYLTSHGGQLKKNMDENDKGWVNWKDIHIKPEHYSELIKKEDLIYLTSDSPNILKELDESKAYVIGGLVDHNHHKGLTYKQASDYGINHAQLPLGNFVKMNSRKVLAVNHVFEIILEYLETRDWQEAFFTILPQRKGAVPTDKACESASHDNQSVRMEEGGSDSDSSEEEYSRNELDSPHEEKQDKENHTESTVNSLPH
Sequence of UniProt O60701 (O60701 whole entry, looked up): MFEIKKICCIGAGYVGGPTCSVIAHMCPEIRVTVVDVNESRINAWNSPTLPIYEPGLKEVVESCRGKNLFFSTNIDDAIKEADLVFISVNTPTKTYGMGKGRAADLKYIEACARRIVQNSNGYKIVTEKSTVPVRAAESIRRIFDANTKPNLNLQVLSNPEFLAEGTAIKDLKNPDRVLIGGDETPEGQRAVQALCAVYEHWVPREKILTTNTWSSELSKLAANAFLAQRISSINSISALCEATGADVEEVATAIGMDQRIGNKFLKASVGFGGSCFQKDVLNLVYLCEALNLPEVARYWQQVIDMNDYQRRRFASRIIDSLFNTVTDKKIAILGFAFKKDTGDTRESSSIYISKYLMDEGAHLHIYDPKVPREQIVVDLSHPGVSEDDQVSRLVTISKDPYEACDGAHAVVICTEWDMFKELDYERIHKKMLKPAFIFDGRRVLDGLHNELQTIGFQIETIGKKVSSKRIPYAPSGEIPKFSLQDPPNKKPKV
Sequence of UniProt Q9NYB0 (Q9NYB0 whole entry, looked up): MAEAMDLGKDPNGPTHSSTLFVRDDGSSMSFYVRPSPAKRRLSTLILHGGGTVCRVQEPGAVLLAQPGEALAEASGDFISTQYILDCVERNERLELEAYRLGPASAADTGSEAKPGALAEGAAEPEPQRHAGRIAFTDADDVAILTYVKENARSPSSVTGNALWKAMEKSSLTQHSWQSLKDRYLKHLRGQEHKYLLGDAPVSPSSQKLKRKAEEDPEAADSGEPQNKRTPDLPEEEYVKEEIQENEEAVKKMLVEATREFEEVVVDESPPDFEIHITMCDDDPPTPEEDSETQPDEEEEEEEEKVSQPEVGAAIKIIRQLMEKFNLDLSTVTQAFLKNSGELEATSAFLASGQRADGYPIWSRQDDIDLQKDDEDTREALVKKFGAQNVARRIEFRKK
Sequence of UniProt Q6YHU6 (Q6YHU6 whole entry, looked up): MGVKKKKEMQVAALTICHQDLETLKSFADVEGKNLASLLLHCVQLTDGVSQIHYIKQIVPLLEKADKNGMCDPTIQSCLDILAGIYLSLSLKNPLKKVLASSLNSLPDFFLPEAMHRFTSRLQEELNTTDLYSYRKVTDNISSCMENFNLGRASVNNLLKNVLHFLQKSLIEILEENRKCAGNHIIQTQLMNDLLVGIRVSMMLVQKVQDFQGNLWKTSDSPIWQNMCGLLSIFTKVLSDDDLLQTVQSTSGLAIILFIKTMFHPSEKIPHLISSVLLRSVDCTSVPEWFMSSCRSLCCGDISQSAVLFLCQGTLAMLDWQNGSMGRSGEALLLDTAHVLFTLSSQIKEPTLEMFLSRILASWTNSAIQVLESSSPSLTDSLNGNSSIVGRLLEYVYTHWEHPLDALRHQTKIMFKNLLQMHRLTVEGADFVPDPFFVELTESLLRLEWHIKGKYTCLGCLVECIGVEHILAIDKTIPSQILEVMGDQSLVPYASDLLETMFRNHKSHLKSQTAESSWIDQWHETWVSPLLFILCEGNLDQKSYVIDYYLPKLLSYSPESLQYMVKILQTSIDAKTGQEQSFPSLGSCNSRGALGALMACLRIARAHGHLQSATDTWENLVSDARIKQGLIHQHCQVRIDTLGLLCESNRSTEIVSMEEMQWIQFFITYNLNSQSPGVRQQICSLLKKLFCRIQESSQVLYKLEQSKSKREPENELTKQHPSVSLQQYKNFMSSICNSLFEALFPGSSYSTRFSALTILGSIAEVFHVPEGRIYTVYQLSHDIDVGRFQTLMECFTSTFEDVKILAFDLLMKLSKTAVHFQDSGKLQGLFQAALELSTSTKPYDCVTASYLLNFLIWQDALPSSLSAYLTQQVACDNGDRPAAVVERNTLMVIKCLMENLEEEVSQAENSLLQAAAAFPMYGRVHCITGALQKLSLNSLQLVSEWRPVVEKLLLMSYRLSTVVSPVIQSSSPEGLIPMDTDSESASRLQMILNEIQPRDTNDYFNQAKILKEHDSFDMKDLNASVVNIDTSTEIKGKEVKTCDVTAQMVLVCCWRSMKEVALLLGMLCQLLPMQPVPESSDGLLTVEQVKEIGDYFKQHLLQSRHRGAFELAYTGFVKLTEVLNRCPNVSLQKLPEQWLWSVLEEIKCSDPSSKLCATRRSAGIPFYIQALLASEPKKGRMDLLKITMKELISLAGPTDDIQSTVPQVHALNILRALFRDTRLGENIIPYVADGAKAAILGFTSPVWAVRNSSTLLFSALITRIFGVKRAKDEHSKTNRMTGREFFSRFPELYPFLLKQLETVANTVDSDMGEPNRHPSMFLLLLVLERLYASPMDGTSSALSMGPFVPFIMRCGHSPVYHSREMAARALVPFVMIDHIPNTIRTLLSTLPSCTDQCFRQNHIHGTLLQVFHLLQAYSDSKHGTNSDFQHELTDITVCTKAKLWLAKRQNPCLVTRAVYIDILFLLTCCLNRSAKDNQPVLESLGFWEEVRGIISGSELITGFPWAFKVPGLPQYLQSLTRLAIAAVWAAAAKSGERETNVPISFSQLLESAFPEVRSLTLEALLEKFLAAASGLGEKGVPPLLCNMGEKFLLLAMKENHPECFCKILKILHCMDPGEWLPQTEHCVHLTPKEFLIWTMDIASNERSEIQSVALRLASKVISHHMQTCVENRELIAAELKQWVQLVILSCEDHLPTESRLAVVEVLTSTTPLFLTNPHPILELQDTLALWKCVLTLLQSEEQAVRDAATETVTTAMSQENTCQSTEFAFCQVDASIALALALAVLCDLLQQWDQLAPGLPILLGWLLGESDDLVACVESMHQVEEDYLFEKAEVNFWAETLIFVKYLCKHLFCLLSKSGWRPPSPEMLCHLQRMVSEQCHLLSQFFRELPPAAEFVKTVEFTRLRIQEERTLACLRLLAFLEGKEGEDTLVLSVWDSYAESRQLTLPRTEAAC
Sequence of UniProt P28289 (P28289 whole entry, looked up): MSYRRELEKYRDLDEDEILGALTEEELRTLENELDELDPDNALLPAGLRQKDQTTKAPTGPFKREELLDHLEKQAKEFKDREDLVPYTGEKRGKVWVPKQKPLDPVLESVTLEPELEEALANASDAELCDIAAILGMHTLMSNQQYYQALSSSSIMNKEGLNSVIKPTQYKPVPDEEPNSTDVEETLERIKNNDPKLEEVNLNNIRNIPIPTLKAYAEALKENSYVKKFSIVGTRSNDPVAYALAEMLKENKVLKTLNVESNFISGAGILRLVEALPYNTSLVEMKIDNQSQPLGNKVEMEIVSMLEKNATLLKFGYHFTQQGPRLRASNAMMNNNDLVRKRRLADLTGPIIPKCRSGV
Sequence of UniProt Q9UPN9 (Q9UPN9 whole entry, looked up): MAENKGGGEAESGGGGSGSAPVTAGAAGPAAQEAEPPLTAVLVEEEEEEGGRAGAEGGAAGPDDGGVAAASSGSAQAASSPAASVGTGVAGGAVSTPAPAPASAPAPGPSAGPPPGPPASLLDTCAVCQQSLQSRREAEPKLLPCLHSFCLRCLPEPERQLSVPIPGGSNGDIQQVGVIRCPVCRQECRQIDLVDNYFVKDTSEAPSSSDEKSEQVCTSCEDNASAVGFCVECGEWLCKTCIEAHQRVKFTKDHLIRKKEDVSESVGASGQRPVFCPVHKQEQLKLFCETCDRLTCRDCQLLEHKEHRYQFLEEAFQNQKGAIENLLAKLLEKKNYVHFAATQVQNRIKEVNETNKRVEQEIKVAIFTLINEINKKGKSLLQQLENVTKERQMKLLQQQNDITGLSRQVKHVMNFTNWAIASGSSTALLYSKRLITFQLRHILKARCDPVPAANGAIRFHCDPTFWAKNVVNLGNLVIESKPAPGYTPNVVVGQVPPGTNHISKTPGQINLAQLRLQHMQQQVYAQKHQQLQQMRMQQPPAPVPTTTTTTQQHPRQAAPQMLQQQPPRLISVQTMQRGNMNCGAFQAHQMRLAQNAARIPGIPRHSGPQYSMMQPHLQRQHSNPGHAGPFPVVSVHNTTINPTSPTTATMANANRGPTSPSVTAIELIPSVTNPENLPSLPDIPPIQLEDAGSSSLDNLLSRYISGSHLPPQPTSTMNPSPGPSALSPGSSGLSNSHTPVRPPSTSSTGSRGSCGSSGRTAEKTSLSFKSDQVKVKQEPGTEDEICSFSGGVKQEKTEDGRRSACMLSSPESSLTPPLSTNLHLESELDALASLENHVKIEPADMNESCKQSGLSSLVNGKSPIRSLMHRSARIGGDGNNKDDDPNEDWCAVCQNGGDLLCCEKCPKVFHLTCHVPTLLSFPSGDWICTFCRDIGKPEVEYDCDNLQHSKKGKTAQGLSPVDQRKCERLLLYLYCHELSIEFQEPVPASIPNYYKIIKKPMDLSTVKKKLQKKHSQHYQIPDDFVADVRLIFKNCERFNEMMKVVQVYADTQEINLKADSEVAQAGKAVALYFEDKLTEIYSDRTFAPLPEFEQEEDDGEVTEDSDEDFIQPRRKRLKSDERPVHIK

Target | log2 fold change (erlotinib) | log2 fold change [1] | log2 fold change [2] | log2 fold change [3] | log2 fold change [4] | log2 fold change [5] | log2 fold change [6] | log2 fold change [7] | log2 fold change [8] | log2 fold change (IRAK-1-4 Inhibitor I) | log2 fold change (ibrutinib) | log2 fold change [9] | log2 fold change (ralimetinib) | log2 fold change [10] | log2 fold change [11] | log2 fold change [12] | log2 fold change [13] | log2 fold change [14] | log2 fold change [15] | log2 fold change [16]
TMEM14C (UniProt Q9P0S9) | 0.027 (inactive) | -0.201 (inactive) | 0.046 (inactive) | -0.011 (inactive) | -0.039 (inactive) | 0.022 (inactive) | 0.063 (inactive) | -0.177 (inactive) | -0.042 (inactive) | 0.064 (inactive) | 0.04 (inactive) | 0.085 (inactive) | 0.129 (inactive) | -0.077 (inactive) | -0.135 (inactive) | -0.047 (inactive) | -0.146 (inactive) | 0.048 (inactive) | 0.007 (inactive) | 0.152 (inactive)
TUBB4B (UniProt P68371) | 0.008 (inactive) | -0.059 (inactive) | 0.019 (inactive) | -0.018 (inactive) | 0.005 (inactive) | -0.024 (inactive) | -0.011 (inactive) | 0.019 (inactive) | 0.03 (inactive) | 0.04 (inactive) | -0.012 (inactive) | 0.029 (inactive) | 0.026 (inactive) | 0.029 (inactive) | 0.02 (inactive) | 0.011 (inactive) | 0.022 (inactive) | -0.05 (inactive) | 0.035 (inactive) | 0.018 (inactive)
TERF2IP (UniProt Q9NYB0) | -0.003 (inactive) | 0.025 (inactive) | 0.03 (inactive) | -0.054 (inactive) | -0.023 (inactive) | -0.001 (inactive) | 0.005 (inactive) | 0.019 (inactive) | 0.029 (inactive) | 0.009 (inactive) | 0.02 (inactive) | -0.012 (inactive) | 0.025 (inactive) | -0.049 (inactive) | -0.047 (inactive) | 0.004 (inactive) | -0.004 (inactive) | -0.008 (inactive) | -0.005 (inactive) | 0.003 (inactive)
TROAP (UniProt Q12815) | -0.023 (inactive) | -0.02 (inactive) | 0.028 (inactive) | -0.036 (inactive) | -0.054 (inactive) | 0.017 (inactive) | -0.027 (inactive) | 0.035 (inactive) | 0.104 (inactive) | -0.011 (inactive) | 0.191 (inactive) | -0.096 (inactive) | 0.042 (inactive) | -0.02 (inactive) | 0.037 (inactive) | 0.011 (inactive) | 0.02 (inactive) | -0.006 (inactive) | 0.08 (inactive) | -0.25 (inactive)
TRMT10A (UniProt Q8TBZ6) | -0.003 (inactive) | -0.26 (inactive) | -0.007 (inactive) | -0.018 (inactive) | -0.024 (inactive) | 0.018 (inactive) | 0.252 (active) | -0.017 (inactive) | 0.044 (inactive) | 0.044 (inactive) | -0.002 (inactive) | -0.003 (inactive) | 0.021 (inactive) | -0.01 (inactive) | -0.033 (inactive) | 0.009 (inactive) | -0.031 (inactive) | 0.06 (inactive) | -0.022 (inactive) | 0.07 (inactive)
TCF12 isoform 3 (UniProt Q99081) | -0.001 (inactive) | -0.025 (inactive) | 0.081 (inactive) | 0.006 (inactive) | -0.004 (inactive) | -0.017 (inactive) | 0.003 (inactive) | -0.063 (inactive) | 0.006 (inactive) | 0.051 (inactive) | 0.059 (inactive) | -0.029 (inactive) | -0.022 (inactive) | -0.054 (inactive) | 0.002 (inactive) | -0.008 (inactive) | 0.064 (inactive) | -0.008 (inactive) | 0.011 (inactive) | 0.109 (inactive)
TTL (UniProt Q8NG68) | 0.056 (inactive) | 0.01 (inactive) | 0 (inactive) | 0.019 (inactive) | -0.001 (inactive) | -0.027 (inactive) | 0.097 (inactive) | 0.006 (inactive) | -0.074 (inactive) | 0.019 (inactive) | 0.014 (inactive) | 0.101 (inactive) | -0.029 (inactive) | 0.037 (inactive) | 0.018 (inactive) | 0.016 (inactive) | -0.065 (inactive) | 0.063 (inactive) | 0.063 (inactive) | -0.074 (inactive)
TMOD1 (UniProt P28289) | 0.002 (inactive) | -0.091 (inactive) | 0.018 (inactive) | 0.018 (inactive) | -0.001 (inactive) | 0.003 (inactive) | 0.013 (inactive) | -0.005 (inactive) | -0.002 (inactive) | 0.012 (inactive) | 0.002 (inactive) | 0.007 (inactive) | -0.015 (inactive) | -0.02 (inactive) | 0 (inactive) | -0.004 (inactive) | 0.006 (inactive) | 0 (inactive) | 0.016 (inactive) | -0.019 (inactive)
THADA (UniProt Q6YHU6) | 0.059 (inactive) | -0.003 (inactive) | 0 (inactive) | 0.004 (inactive) | -0.011 (inactive) | -0.004 (inactive) | -0.017 (inactive) | -0.024 (inactive) | 0.017 (inactive) | -0.017 (inactive) | 0.011 (inactive) | 0.006 (inactive) | -0.009 (inactive) | -0.029 (inactive) | -0.016 (inactive) | -0.01 (inactive) | 0.012 (inactive) | 0.028 (inactive) | 0.03 (inactive) | 0.013 (inactive)
TRIM33 isoform 2 (UniProt Q9UPN9) | 0.004 (inactive) | -0.016 (inactive) | 0.014 (inactive) | 0.004 (inactive) | -0.002 (inactive) | 0.003 (inactive) | 0.008 (inactive) | -0.03 (inactive) | 0.006 (inactive) | -0.02 (inactive) | 0.04 (inactive) | 0.006 (inactive) | 0.024 (inactive) | 0.022 (inactive) | -0.026 (inactive) | 0.01 (inactive) | 0 (inactive) | -0.014 (inactive) | 0.019 (inactive) | 0.005 (inactive)
UGDH (UniProt O60701) | 0.002 (inactive) | 0.046 (inactive) | -0.02 (inactive) | -0.009 (inactive) | 0.02 (inactive) | -0.041 (inactive) | -0.051 (inactive) | -0.004 (inactive) | -0.052 (inactive) | -0.053 (inactive) | 0.02 (inactive) | 0.02 (inactive) | 0.085 (inactive) | -0.004 (inactive) | -0.004 (inactive) | 0.019 (inactive) | 0.215 (active) | -0.037 (inactive) | 0.058 (inactive) | 0.031 (inactive)
THOC5 (UniProt Q13769) | 0.013 (inactive) | -0.105 (inactive) | 0.036 (inactive) | -0.035 (inactive) | 0.008 (inactive) | -0.001 (inactive) | -0.016 (inactive) | 0.005 (inactive) | 0.001 (inactive) | -0.012 (inactive) | 0.023 (inactive) | 0.004 (inactive) | 0.015 (inactive) | -0.011 (inactive) | 0.008 (inactive) | -0.011 (inactive) | -0.002 (inactive) | 0.004 (inactive) | 0.018 (inactive) | -0.001 (inactive)
TBC1D2B (UniProt Q9UPU7) | -0.005 (inactive) | -0.028 (inactive) | 0.098 (inactive) | 0.03 (inactive) | -0.053 (inactive) | 0.042 (inactive) | -0.111 (inactive) | -0.031 (inactive) | -0.024 (inactive) | -0.075 (inactive) | 0.075 (inactive) | -0.017 (inactive) | 0.008 (inactive) | 0.003 (inactive) | -0.054 (inactive) | 0.058 (inactive) | 0.006 (inactive) | -0.03 (inactive) | 0.031 (inactive) | 0.025 (inactive)
TUBB2A (UniProt Q13885) | 0.008 (inactive) | 0.04 (inactive) | 0.004 (inactive) | -0.021 (inactive) | -0.028 (inactive) | -0.008 (inactive) | -0.03 (inactive) | 0.014 (inactive) | 0.026 (inactive) | 0.019 (inactive) | 0.005 (inactive) | 0.014 (inactive) | 0.032 (inactive) | -0.005 (inactive) | 0.027 (inactive) | 0.02 (inactive) | 0.001 (inactive) | -0.011 (inactive) | 0.032 (inactive) | 0.001 (inactive)
TLK1 isoform 2 (UniProt Q9UKI8) | 0 (inactive) | -0.029 (inactive) | -0.024 (inactive) | -0.013 (inactive) | -0.007 (inactive) | -0.016 (inactive) | 0.145 (inactive) | 0.007 (inactive) | 0.099 (inactive) | 0.023 (inactive) | 0.017 (inactive) | 0.094 (inactive) | 0.053 (inactive) | 0.01 (inactive) | 0.012 (inactive) | -0.002 (inactive) | 0.038 (inactive) | -0.013 (inactive) | -0.037 (inactive) | 0 (inactive)
TMEM87A (UniProt Q8NBN3) | -0.015 (inactive) | -0.021 (inactive) | 0.01 (inactive) | 0.037 (inactive) | -0.02 (inactive) | -0.02 (inactive) | -0.027 (inactive) | 0.031 (inactive) | -0.004 (inactive) | -0.028 (inactive) | -0.002 (inactive) | 0.019 (inactive) | -0.031 (inactive) | -0.035 (inactive) | -0.075 (inactive) | -0.017 (inactive) | -0.02 (inactive) | 0.016 (inactive) | 0.004 (inactive) | -0.02 (inactive)
